In PubChem BioAssay (NCATS) one finds Potency data, which are given here for 40 compounds.

SMILES strings stand for the structures. Records with an inconclusive call do not appear. Entries that show only a call come without a potency. Active and inactive are the calls of the source. Calls follow the shape of the dose curve; as a rule, active = well fitted activation curve with a large enough effect; inconclusive = small, poorly fitted or top-dose-only effect; inactive = no such curve, though single readings can be large or run the other way.
Potency is read from the fitted curve at half-maximal effect.

The target of this assay is Rap guanine nucleotide exchange factor 3 (Homo sapiens) (UniProt O95398). The assay is described as follows: Confirmatory qHTS for agonist of cAMP-regulated guanine nucleotide exchange factor 3 (EPAC1) (AID 1645881). Also: nearly all actives have a fitted effect of over 75% in size.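 As to activation: EPAC1 catalysed release of BODIPY-GDP from Rap1B seen as fluorescence loss.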 As to conditions: EPAC1 Rap1B BODIPY-GDP exchange fluorescence; series mostly up to 154 µM. On the technique in general: Quantitative high-throughput screening tests each substance at several concentrations.
Rap guanine nucleotide exchange factor 3 (Homo sapiens), sequence (O95398 whole entry, looked up): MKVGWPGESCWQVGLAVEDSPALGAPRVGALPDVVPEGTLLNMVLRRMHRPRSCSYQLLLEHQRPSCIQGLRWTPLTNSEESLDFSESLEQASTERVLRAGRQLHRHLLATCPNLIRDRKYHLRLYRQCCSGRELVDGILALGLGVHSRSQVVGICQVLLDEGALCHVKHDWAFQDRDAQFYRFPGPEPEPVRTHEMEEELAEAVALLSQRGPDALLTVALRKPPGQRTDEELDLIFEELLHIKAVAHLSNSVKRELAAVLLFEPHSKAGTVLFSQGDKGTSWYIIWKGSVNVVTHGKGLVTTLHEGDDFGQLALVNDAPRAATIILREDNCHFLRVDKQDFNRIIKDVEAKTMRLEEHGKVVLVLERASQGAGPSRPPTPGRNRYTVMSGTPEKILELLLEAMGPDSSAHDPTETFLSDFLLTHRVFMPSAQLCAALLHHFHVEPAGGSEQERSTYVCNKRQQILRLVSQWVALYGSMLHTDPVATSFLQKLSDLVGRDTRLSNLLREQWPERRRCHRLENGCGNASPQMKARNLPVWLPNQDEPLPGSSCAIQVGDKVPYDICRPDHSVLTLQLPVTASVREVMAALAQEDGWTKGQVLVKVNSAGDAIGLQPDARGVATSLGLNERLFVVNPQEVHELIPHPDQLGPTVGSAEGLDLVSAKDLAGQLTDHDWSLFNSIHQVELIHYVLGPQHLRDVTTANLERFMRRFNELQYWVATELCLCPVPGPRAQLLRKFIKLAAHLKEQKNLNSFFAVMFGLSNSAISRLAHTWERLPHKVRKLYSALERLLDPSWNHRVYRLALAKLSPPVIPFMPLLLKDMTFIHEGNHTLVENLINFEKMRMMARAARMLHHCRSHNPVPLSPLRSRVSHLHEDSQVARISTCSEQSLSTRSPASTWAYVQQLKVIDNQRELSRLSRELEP
`OC(c1ccc2ccccc2n1)c1c(Cl)cccc1Cl` (stereo not given): the Potency result was “inactive”.

As for `COC(=O)C1=C(C)N(c2ccc(OC)cc2)C(C)=C(C(=O)OC)C1c1ccccc1`, the Potency entry was “inactive”. The same measure for `C=CCN1C(=O)/C(=C/C=C2/N(CC)c3ccc(S(=O)(=O)N(C)C)cc3N2CC)SC1=S`: “inactive”; for `Cc1ccccc1SCC(=O)Nc1cc(C(F)(F)F)ccc1N1CCOCC1`: “inactive”; for `CCOc1cc(-c2ccc(OC(=O)c3ccc(OC)cc3)c(OC)c2)cc(=O)c2c(C)oc(C)c12`: “inactive”. Turning to `COc1cc(NC(=O)CCNC(=O)Cn2ccc3ccccc3c2=O)cc(OC)c1OC`, the Potency result is “inactive”.

As to `CCN(CC)CC#CCOC(c1ccccc1)c1ccccc1`, the Potency entry is “inactive”. As for `CCn1nc(C)c(C(=O)Nc2cc(Oc3ccc(Cl)cc3)cc([N+](=O)[O-])c2)c1C`, the Potency result was “inactive”. As for `CCOc1cc(CNc2ccc(O)cc2)ccc1OCc1ccc(Cl)cc1`, the Potency entry was “inactive”. Under `Cc1ccc2nc(SCC(=O)c3c(N)n(C4CC4)c(=O)[nH]c3=O)[nH]c2c1` stands “inactive”. Regarding `CCN(C(=O)c1sc2cc(OC)ccc2c1Cl)c1ccccc1`, the Potency entry is “inactive”. Consider `Cc1ccc(NC(=O)N2CC3CCCN3c3ccccc32)cc1Cl` (stereo not given), for which the Potency entry was “inactive”.

On to `COc1cc(SC)ccc1C(=O)NC1CCCc2ccccc21` (stereo not given), for which the Potency result was “inactive”. Under `Cc1ccc(CNC(=O)CN(c2cc(C)cc(C)c2)S(=O)(=O)c2c(C)[nH]c(=O)[nH]c2=O)cc1` stands “inactive”; under `CC(=O)c1cccc(NC(=O)Cn2cc(C(=O)c3cccc(Cl)c3)c(=O)c3ccc(C)nc32)c1`, “inactive”. Under `O=C(Nc1ccccc1OCc1ccccc1)c1ccccc1Br` stands “inactive”.

Consider `CCCc1nn2c(=O)cc(COC(=O)c3ccc(NC(=O)COc4ccccc4F)cc3)nc2s1`, for which the Potency result is “inactive”. Under `O=C1/C(=C\c2cccc(O)c2O)SC(=S)N1Cc1ccccc1` stands “inactive”; under `COc1ccc(C(NC(=O)c2cc(OC)ccc2OC)c2ccccc2)cc1` (stereo not given), “inactive”. The same measure for `Cc1cccc(Cn2c(-c3cccs3)nc3ccccc32)c1`: “inactive”. Under `CC(=O)C1=CCC(c2cccc(Cl)c2)N(S(=O)(=O)c2ccc(C)cc2)C1` (stereo not given) stands “inactive”; under `O=S(=O)(c1ccc(Br)c2ccccc12)N1CCCC1`, “inactive”. `Cc1ccc(-c2noc(-c3nnn(CC(=O)Nc4cc(Cl)ccc4C)c3N)n2)cc1`: the Potency entry is “inactive”. The same measure for `COc1ccc(-c2nc3ccccc3n2Cc2ccccc2)cc1`: “inactive”; for `COC(=O)c1cc2sccc2n1Cc1ccccc1`: “inactive”; for `CCN(CC)CCOC(=O)c1ccc(NC(=O)c2nn(-c3ccc(C)cc3)c(=O)c3c2c2ccccc2n3C)cc1`: “inactive”. On to `O=C1CSC(c2ccc(Cl)cc2Cl)N1c1ccccn1` (stereo not given), for which the Potency result was “inactive”. With `OCCCCC#Cc1c(-c2ccsc2)sc2ccccc12`, the Potency result was “inactive”. The same measure for `COC(=O)c1c(NC(=O)c2ccc(S(=O)(=O)N3CCCCC3C)cc2)sc2c1CCN(C(C)C)C2` (stereo not given): 112 µM (active); for `COc1ccc(Br)cc1CN(C)CC(=O)Nc1c(Cl)cccc1Cl`: “inactive”.

As to `O=C(O)CSCC(=O)N(Cc1ccccc1)c1nc(-c2ccccc2)c(-c2ccccc2)s1`, the Potency result was “inactive”.

For the compound `Nc1ncnc2c1nc(Sc1ccc(Cl)cc1)n2[C@@H]1O[C@@H]2COP(=O)(O)O[C@H]2[C@H]1O`, the Potency was 0.355 µM (active). The same measure for `COCc1ccccc1C1=CC(=O)C[C@H](c2ccc(F)cc2)C1`: “inactive”. The same measure for `Cc1cc(C)c(S(=O)(=O)N(C)c2ccccc2)c(C)c1`: “inactive”; for `COc1ccc(C(=O)Nc2ccc(NC(=O)c3cccs3)cc2)cc1OC`: “inactive”; for `COc1cc(/C=N/NC(=O)c2cc(O)cc(O)c2)ccc1OC(=O)c1ccccc1`: “inactive”. `COc1ccc(C(=O)c2oc3ccccc3c2NC(=O)c2cc(=O)c3ccc(C)cc3o2)cc1Cl`: the Potency entry was “inactive”.

`O=C(N/N=C\c1c(O)ccc2ccccc12)c1ccc(S(=O)(=O)N2CCCCC2)cc1`: the Potency was 44.7 µM (active).

Turning to `CCOc1ccccc1NC(=O)c1ccccc1-c1ccccc1`, the Potency result was “inactive”. As for `COc1ccc(NC(=O)CN(C)C(=O)c2cn(-c3ccccc3)nc2-c2cccnc2)cc1`, the Potency result is “inactive”.
